# Measured values taken from the supplement of paper PMC13380429.
# Unmarked numbers belong to inactive results.
# System: Vero E6 infected with SARS-CoV-2
# Assay: SARS-CoV-2 infection rate relative to infected DMSO; higher = more infection, active = 60 or less
# Conditions: 24 h
row,Compound,SARS-CoV-2 infection rate
1,CCn1c(-c2nonc2N)nc2cnc(Oc3cccc(NC(=O)c4ccc(OCCN5CCOCC5)cc4)c3)cc21 (10 µM),97%
2,c1ccc(Cn2c(N3CCNCC3)nc3ccccc32)cc1 [lerisetron] (10 µM),100%
3,C=CC[C@]1(O)CC[C@H]2[C@@H]3CCC4=CCCC[C@@H]4[C@H]3CC[C@@]21C [allylestrenol] (10 µM),92.5%
4,C[C@@]12CCc3occc3[C@H]1CC[C@@]13C[C@@H](CC[C@H]12)[C@@](O)(CO)C3 [cafestol] (10 µM),112%
5,C[C@@H]1COC(Nc2ccc3ncnc(Nc4ccc(OCc5nccs5)c(Cl)c4)c3c2)=N1 (10 µM),97%
6,C[C@@H]1CN(CCCn2c3ccccc3c3ccccc32)C[C@H](C)N1 [rimcazole] (10 µM),19.5% (active)
7,Cc1ncc(-c2ccnc(Nc3ccc(S(C)(=O)=O)cc3)n2)n1C(C)C (0.833333 µM),99.5%
8,O=C(NCc1ccc(Oc2ccccc2)cc1)c1nc(-c2cc(Br)c(O)c(Br)c2)no1 (0.833333 µM),100%
9,CCC[C@@]1(CCc2ccccc2)CC(O)=C([C@H](CC)c2cccc(NS(=O)(=O)c3ccc(C(F)(F)F)cn3)c2)C(=O)O1 [tipranavir] (10 µM),94.5%
10,Oc1cccc(-c2nc(N3CCOCC3)c3oc4ncccc4c3n2)c1 (10 µM),118%
11,O=[N+]([O-])c1nccn1CC(O)CN1CCCCC1 (stereo unspecified) [pimonidazole] (10 µM),108%
12,NC(=S)N/N=C/c1coc2ccccc2c1=O.[Cl][Cu][Cl] (10 µM),110%
13,CC[C@H](C)[C@H](N)C1=N[C@H](C(=O)N[C@@H](CC(C)C)C(=O)N[C@H](CCC(=O)[O-])C(=O)N[C@H](C(=O)N[C@H]2CCCCNC(=O)[C@H](CC(N)=O)NC(=O)[C@@H](CC(=O)[O-])NC(=O)[C@H](Cc3cnc[nH]3)NC(=O)[C@@H](Cc3ccccc3)NC(=O)[C@H]([C@@H](C)CC)NC(=O)[C@@H](CCCN)NC2=O)[C@@H](C)CC)CS1.[Zn+2] [bacitracin-zinc] (10 µM),108%
14,C[C@@H](Oc1cc(-n2cnc3ccc(CN4CCN(C)CC4)cc32)sc1C(N)=O)c1ccccc1C(F)(F)F (0.833333 µM),94%
15,C[C@@]12C[C@@]3(O)O[C@@H](O1)[C@]1(COC(=O)c4ccccc4)[C@H]3C[C@@]12O[C@@H]1O[C@H](CO)[C@@H](O)[C@H](O)[C@H]1O [paeoniflorin] (10 µM),92.5%
16,Cc1cccc(/C=N/Nc2cc(N3CCOCC3)nc(OCCc3ccccn3)n2)c1 (10 µM),43.5% (active)

row,Compound,SARS-CoV-2 infection rate
1,Cn1c(C#N)ccc1-c1ccc2c(c1)C(C)(C)OC(=S)N2 [tanaproget] (10 µM),102%
2,NC(=O)N/N=C/c1ccc(Oc2ccc(F)cc2)cc1 (10 µM),112%
3,COc1cc(-c2cc(-c3cccc(O)c3)cnc2N)cc(OC)c1OC (10 µM),95%
4,O=C1c2c(O)ccc(O)c2C(=O)c2c(NCCNCCO)ccc(NCCNCCO)c21 [mitoxantrone] (0.833333 µM),108%
5,CC(C)=CCC/C(C)=C/CC/C(C)=C/C=C/C(C)=C/C(=O)O [peretinoin] (10 µM),108%
6,COC(=O)N[C@H](C(=O)N1CCC[C@H]1C(=O)Nc1ccc([C@@H]2CC[C@@H](c3ccc(NC(=O)[C@@H]4CCCN4C(=O)[C@@H](NC(=O)OC)C(C)C)cc3)N2c2ccc(C(C)(C)C)cc2)cc1)C(C)C [ombitasvir] (10 µM),113%
7,O=C(O[C@@H]1Cc2c(O)cc(O)cc2O[C@@H]1c1cc(O)c(O)c(O)c1)c1cc(O)c(O)c(O)c1 [epigallocatechin-gallate-(-)] (10 µM),100%
8,CN(C)c1ccc2c(c1)Sc1cc(N(C)C)ccc1N2 [leucomethylene-blue] (0.833333 µM),114%
9,COc1cc(Br)c(Nc2nc(-c3c(C)nc4ncccn34)cs2)c(Br)c1 (10 µM),114%
10,CCCCCCCCOc1ccccc1C(=O)Nc1ccc(C(=O)OCC[N+](C)(CC)CC)cc1 [otilonium] (10 µM),101%
11,CCCCCS(=O)(=O)CCCCCCCCCCn1c(-c2ccc(O)cc2)c(C)c2cc(O)ccc21 (0.833333 µM),102%
12,Cc1cn2c(N)c(Cl)cc(C(=O)NCC3CCN(CC(C)C)CC3)c2n1 (10 µM),103%
13,FC(F)(F)c1ccc(CNc2ccc(Cc3c[nH]c4ncc(Cl)cc34)cn2)cn1 [pexidartinib] (10 µM),77.5%
14,C=CCNC(=O)c1cc([N+](=O)[O-])cc2c(=O)[nH]c(Nc3ccc(Cl)c(Cl)c3)nc12 (10 µM),108%
15,OC[C@H]1NCC[C@@H](O)[C@@H]1O [fagomine] (10 µM),105%
